This is an account of results in PubChem BioAssay AID1981 (Southern Research Specialized Biocontainment Screening …, 2009).

Structures are written as SMILES. The whole screen tested about 2,200 compounds, of which about 480 (22%) were called active. No rule for the calls is given here. These entries were drawn from the full list. Results with a measured potency or affinity are listed apart.

The nature of the test: S. Typhimurium GFP fluorescence modified counterscreen for PhoP regulon inhibitor project dose response (AID 1981). Conditions: 4 h; series mostly up to 150 µM. Background: A counterscreen serves to expose hits that act by an unwanted route or on another target.
On to `Cc1cccc2nc(CSc3nc4ccccc4o3)cn12`, for which the molecule was classed as inactive.

Regarding `O=C(Cc1ccccc1)NC1c2ccccc2-c2ccccc21`, the molecule was classed as inactive.

`O=C(CSCc1ccccc1)Nc1ccc2c(c1)OCO2`: the call was inactive.

`O=C(NCc1ccco1)C1CC(=O)N(CCc2ccccc2)C1` (configuration not stated): the result was inactive.

With `Cn1cccc1CC(=O)NNC(=S)Nc1ccc(Cl)cc1`, the call was inactive.

On to `NC1=NC(=Nc2ccc(Br)cc2)c2ccccc21`, for which the outcome was inactive.

Turning to `N#C/C=C(/N)c1ccc(Br)cc1`, the molecule was called inactive.

With `O=c1c(Cl)c(Cl)cnn1-c1ccccc1`, the outcome was inactive.

Consider `O=C(Cc1cn2ccsc2n1)Nc1ccccc1Oc1ccccc1`, for which the molecule was called inactive.

Regarding `N#CC1=C(N)N=C(SCc2cccc3ccccc23)C(C(N)=O)C12CCCCC2` (configuration not stated), the molecule was classed as inactive.

Consider `CCCCn1c(/N=C/c2ccccc2NS(=O)(=O)c2ccc(C)cc2)nc2ccccc21`, for which the result was inactive.

In the case of `CCOC(=O)C1=C(c2ccccc2)NC(SC)=C(C#N)C1c1ccco1` (configuration not stated), the call was inactive.

`FC(F)(F)c1cccc(NC(=S)NCCN2CCOCC2)c1`: the result was inactive.

In the case of `Nc1nc(CSc2nc3ccccc3[nH]2)nc(N2CCOCC2)n1`, the call was inactive.

In the case of `CN1/C(=C\C=N\NC(=O)c2ccccc2Br)C(C)(C)c2ccccc21`, the call was inactive.

In the case of `CC(C)=CCN1CCN(Cc2ccoc2)CC1CCO` (configuration not stated), the molecule was classed as inactive.

Consider `COc1ccc(N2C(=O)[C@@H]3[C@H](C2=O)[C@H]2c4ccccc4C=CN2[C@@H]3C(=O)Nc2ccccc2)cc1`, for which the molecule was called inactive.

With `COc1ccc(C(C(=O)NC2CCCC2)N(C(=O)c2ccoc2C)c2cc(C)cc(C)c2)cc1` (configuration not stated), the call was inactive.

As to `Cc1cc(C)nc(Nc2ccc(N3CCCC3)cc2)n1`, the molecule was called inactive.

Take `Cc1ccc(Nc2nc(N)nc(CC#N)n2)cc1`: the molecule was called inactive.

For the molecule `CSc1nnc(NC(=O)CCc2ccccc2)s1`, the call was inactive.

Take `CCOC(=O)C(C)/C(C)=N/NC(=O)c1cc2ccccc2cc1O` (configuration not stated): the call was inactive.

On to `CCN(CC)CCOc1ccc2c(c1)C(=NNC(=O)c1ccccn1)c1cc(OCCN(CC)CC)ccc1-2`, for which the molecule was classed as inactive.

For the molecule `O=C1CC(N2CCN(Cc3ccccc3)CC2)C(=O)N1c1ccccc1` (configuration not stated), the outcome was inactive.

Consider `NC(=O)c1c(N)sc2c1CCCCC2`, for which the molecule was called inactive.

Regarding `COc1cccc(C2CC(c3ccccc3OC)n3nc(N)nc3N2)c1` (configuration not stated), the outcome was inactive.

As to `COc1ccc(CC(=O)n2nc(-c3ccccc3)nc2NCc2ccco2)cc1`, the result was inactive.

`CCn1c(Cc2ccccc2)nnc1SCC(=O)Nc1ccc(S(N)(=O)=O)cc1`: the call was inactive.

`C/C(=N\NC(=O)c1c(Cl)c(C)nn1C)c1cccc(NC(=O)COc2ccc(Cl)cc2)c1`: the call was inactive.

Regarding `Cc1cccc(C)c1OCC(=O)Nn1c(COc2ccccc2)nc2ccccc2c1=O`, the call was inactive.

In the case of `COc1cccc(/C=N/n2c(C)nc3ccccc3c2=O)c1O`, the outcome was inactive.

`C=CCNC(=O)c1ccc(N(C)S(=O)(=O)c2ccc(OC)cc2)cc1`: the call was inactive.
